Screens (PubChem BioAssay)
An excerpt weighted towards active compounds, which were near 3.3% of everything screened.
AmpC no deterg: blocks E. coli AmpC beta-lactamase in detergent-free assay | Potency, µM (highest dose often 57.1 µM), for inactives: at the top dose activity change, negative = inhibition, hits mostly inhibitors | AmpC nitrocefin hydrolysis, absorbance 480 nm, 0.0001% Triton | P00811 | 330,000 compounds, 0.52% hits;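 note: plate controls were no compound for no effect and no enzyme for full effect; nearly all actives have a fitted effect of over 20% in size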
Target sequence (P00811 whole entry, looked up): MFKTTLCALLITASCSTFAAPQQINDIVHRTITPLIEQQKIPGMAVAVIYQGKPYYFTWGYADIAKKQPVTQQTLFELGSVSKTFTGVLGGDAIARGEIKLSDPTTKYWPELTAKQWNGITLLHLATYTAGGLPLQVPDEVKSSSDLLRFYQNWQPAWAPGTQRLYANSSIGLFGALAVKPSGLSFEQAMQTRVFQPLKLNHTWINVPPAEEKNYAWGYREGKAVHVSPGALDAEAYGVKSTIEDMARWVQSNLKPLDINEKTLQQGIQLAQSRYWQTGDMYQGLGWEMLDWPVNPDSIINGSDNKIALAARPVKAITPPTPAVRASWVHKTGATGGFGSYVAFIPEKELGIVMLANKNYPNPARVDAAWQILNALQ
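20 mM phosphate pH 7.0 + 0.01% (detergent screen) or 0.0001% Triton X-100; 5.3 nM AmpC reagent; cpd preinc 15 min RT; nitrocefin (800 uM stock) to start; A480 q20 s × 4 min; Activity was normalised to no-enzyme and no-compound control wells.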
AmpC inh detg: blocks E. coli AmpC beta-lactamase in detergent assay. 370,000 compounds, 0.041% hits. AmpC hydrolysis of nitrocefin, absorbance 480 nm, 0.01% Triton. P00811. AID 485294. Potency, µM (highest dose often 114 µM), without a hit: top-dose activity change, negative = inhibition, usual class: inhibitors;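 note: 0% = no-compound wells and -100% = no-enzyme wells; nearly all actives have a fitted effect of over 25% in size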
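AmpC (5.3 nM in the dispensed reagent) in 20 mM phosphate pH 7.0 with 0.01% (detergent screen) or 0.0001% Triton X-100 was preincubated with compounds for 15 min at room temperature. Nitrocefin was then added from an 800 uM solution, and hydrolysis was followed at 480 nm.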
Sm TGR block: inhibitors of Schistosoma mansoni thioredoxin glutathione reductase; purified TGR, DTNB reduction, TNB absorbance 405 nm; Potency, µM (highest dose often 114 µM), for inactives: at the top dose activity change, negative = inhibition, most hits filed as inhibitors; 360,000 compounds, 3% hits; AID 485364; note: nearly all actives have a fitted effect of over 60% in size
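TGR 20 nM + NADPH 100 uM (dispensed conc.), cpd preinc 15 min RT; start with NADPH (500 uM addition) then DTNB (15 mM addition). Kinetic TNB absorbance, 405 nm filter. Four-parameter Hill fit across titration.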
Numbers without * were called inactive; [ ] = another dose, or the depositor's remark. Calls come from the whole dose curve; as a rule, active = well fitted curve in the direction sought with a large enough effect; inconclusive = small, poorly fitted or top-dose-only effect, or another doubt; inactive = no such curve, though single readings can be large; an effect the other way counts as inactive or inconclusive. Unless noted, % is set by controls: 0 for no effect and ±100 for the full control effect; potency is the fitted concentration of half-maximal effect.

Results for COc1ccc2c3c(c(=O)oc2c1)C1O[C@](c2ccsc2)(Cc2cc(C#N)ccc21)O3 ?
AmpC no deterg: 5µM*; AmpC inh detg: inconclusive; Sm TGR block: 6.3µM*

How did CC(C)C(C(=O)NCc1ccco1)N(C(=O)CNS(=O)(=O)c1ccccc1)c1ccccc1 (stereo not drawn) do in these assays?
AmpC no deterg: -7%; AmpC inh detg: -1%

Results for O=C(CCn1c(=O)c2cccn2c2ccc(F)cc21)NCCc1ccccc1Cl ?
AmpC inh detg: 2%; Sm TGR block: 3%

How did CC(=O)Oc1ccc(N2C(=O)C3C(C2=O)C(C(=O)c2ccc(Cl)cc2)N2CCCC32)cc1 (stereo not drawn) do in these assays?
AmpC no deterg: -4%; AmpC inh detg: -1%; Sm TGR block: 20µM*

Results for CCn1c(Cc2c(C)[nH]c3ccccc23)nnc1SCC(=O)NCc1ccco1 ?
AmpC no deterg: -3%; AmpC inh detg: 1%; Sm TGR block: 0%

What do the screens show for `CC(C)C(C(=O)NCc1ccco1)N(C(=O)CNS(=O)(=O)c1ccc(Cl)cc1)C1CCCC1` (stereo not drawn)?
AmpC no deterg: -27%; AmpC inh detg: -7%; Sm TGR block: 45µM*

Results for CCCN1Cc2cccc(C(=O)Nc3ccc(OC)cc3OC)c2C1=O ?
AmpC inh detg: 0%; Sm TGR block: 15%

How did O=C(c1ccc(C(F)(F)F)cc1)N1CCC(c2noc(-c3ccc(S(=O)(=O)N4CCCC4)cc3)n2)CC1 do in these assays?
AmpC inh detg: 20%; Sm TGR block: 3%

What do the screens show for `Cc1c(Cl)cccc1-n1ncc(C(=O)N2CCC(C)CC2)c1C1CCN(C(=O)OC(C)(C)C)CC1`?
AmpC inh detg: -1%; Sm TGR block: inconclusive

How did CC(C)(C)C(=O)Cn1c(=O)n(-c2ccccc2)c(=O)c2c3c(sc21)CCC3 do in these assays?
AmpC inh detg: 9%; Sm TGR block: 3%

Results for O=c1[nH]c(=S)[nH]c(O)c1C(c1ccccn1)c1c(O)[nH]c(=S)[nH]c1=O ?
AmpC no deterg: -14%; AmpC inh detg: -16%; Sm TGR block: -29%

Results for COC(=O)C(C(C)=O)C1=C/C(=N\S(=O)(=O)c2ccc(C)cc2)c2ccccc2C1=O (stereo not drawn) ?
AmpC no deterg: -25%; AmpC inh detg: inconclusive; Sm TGR block: 28µM*

How did CCNc1c([N+](=O)[O-])c(=O)oc2ccccc12 do in these assays?
AmpC no deterg: -22%; AmpC inh detg: 0%; Sm TGR block: 9%

Results for COc1ccc(NC(=O)CSc2nc3c(cc2C#N)CN(C)CC3)cc1 ?
AmpC inh detg: 1%; Sm TGR block: 79µM*

How did Cc1ccc(NC(=O)CC2Nc3cccc4cccc(c34)NC2=O)cc1 (stereo not drawn) do in these assays?
AmpC inh detg: 19%; Sm TGR block: 40µM*

What do the screens show for `Cn1ccc(-c2ccccc2)n1`?
AmpC no deterg: 2%; AmpC inh detg: 4%; Sm TGR block: -7%

What do the screens show for `CCc1cccc(C)c1NC(=O)c1ccc2c(c1)CCN2S(=O)(=O)c1ccc(Cl)cc1`?
AmpC inh detg: 0%; Sm TGR block: 2%

Results for O=C(COC(=O)CCc1c[nH]c2ccccc12)Nc1ccccc1 ?
AmpC no deterg: -21%; AmpC inh detg: -2%; Sm TGR block: 1%

How did COc1ccc(NC(=O)/C(C#N)=C/c2ccc(OCc3cc(=O)n4nc(C)sc4n3)cc2)cc1 do in these assays?
AmpC inh detg: -9%; Sm TGR block: -3%

How did CCOc1ccccc1CNC(=O)CCn1c(=O)c2cccn2c2ccc(F)cc21 do in these assays?
AmpC inh detg: 13%; Sm TGR block: -4%

How did CCOc1ccc(CNC(=O)c2cc(=O)[nH]c3ccc(S(=O)(=O)N4CCCC4)cc23)cc1 do in these assays?
AmpC inh detg: 5%; Sm TGR block: 14%

What do the screens show for `O=c1cc(-c2ccccc2)oc2cc(O)c(O)c(O)c12`?
AmpC no deterg: -30%

What do the screens show for `CCCCC1(Br)C(=O)N(c2ccccc2)N(c2ccccc2)C1=O`?
AmpC no deterg: -21%; AmpC inh detg: 2%; Sm TGR block: 14µM*

Results for Cc1cc(C)n(-c2nnc(Nc3ccc(C(C)C)cc3)c3ccccc23)n1 ?
AmpC inh detg: -5%; Sm TGR block: -4%

How did COc1ccc(C2=Nc3ccc(OC(F)(F)F)cc3NC(c3cccnc3)=N2)cc1 do in these assays?
AmpC inh detg: -4%; Sm TGR block: 2%

Results for COc1ccccc1N1CCN(c2ccc(NC(=O)c3ccc(C)cc3)cc2C(=O)O)CC1 ?
AmpC inh detg: 7%; Sm TGR block: 6%

How did Cc1ccc2nc(/C(C#N)=C/c3ccc(O)c(O)c3)[nH]c2c1 do in these assays?
AmpC no deterg: 20µM*; AmpC inh detg: 15%; Sm TGR block: -1%

Results for CCC1CN(C(=O)N2CCC(C(=O)NCCc3ccccc3Cl)CC2)c2cc(C)ccc2O1 (stereo not drawn) ?
AmpC inh detg: 23%; Sm TGR block: 14%

Results for Cc1cc(N2CCCC2)nc2ccc(NC(=S)NCCCOC(C)C)cc12 ?
AmpC no deterg: -3%; AmpC inh detg: 7%; Sm TGR block: 20µM*

What do the screens show for `Clc1cccc(CSc2ccc(-c3ccco3)nn2)c1`?
AmpC no deterg: -47%; AmpC inh detg: 0%; Sm TGR block: 7.1µM*

What do the screens show for `CC(C)OCCCn1c(SCc2ccccc2Cl)nc2c(sc3ccccc32)c1=O`?
AmpC inh detg: 9%; Sm TGR block: 20%

Results for Cc1cc(C)nc(SCC(=O)c2ccc(O)c(O)c2)n1 ?
AmpC no deterg: -23%; AmpC inh detg: 3%; Sm TGR block: -20%

Results for Cc1ccc(-c2nn[nH]n2)o1 ?
AmpC no deterg: -7%; AmpC inh detg: -10%; Sm TGR block: 45µM*

Results for Cc1sc2nc(COC(=O)c3ccc(Cl)c(N)c3)[nH]c(=O)c2c1C ?
AmpC no deterg: -39%; AmpC inh detg: -4%; Sm TGR block: -10%

What do the screens show for `Cc1ccccc1Cc1c(C)nc2nc(SCC(=O)NCc3ccco3)nn2c1C`?
AmpC no deterg: 9%; AmpC inh detg: -10%; Sm TGR block: 25µM*

What do the screens show for `CSc1nsc(SCC(=O)NC2CCCCC2)n1`?
AmpC no deterg: -14%; AmpC inh detg: inconclusive; Sm TGR block: -11%

What do the screens show for `COc1ccc(N=C(N(C)C)P(=O)(N(C)C)N(C)C)cc1`?
AmpC no deterg: 28µM*; AmpC inh detg: inconclusive; Sm TGR block: -5%

Results for CCCCNC(=O)N(O)C1N(/N=C/c2ccccc2F)C(=S)SC1(C)C (stereo not drawn) ?
AmpC no deterg: -24%; AmpC inh detg: 1%; Sm TGR block: -19%

What do the screens show for `Cc1ccc(C(=O)NCCc2ccc(Cl)cc2)cc1-n1c(C)nc2cccnc21`?
AmpC inh detg: 12%; Sm TGR block: -3%

Results for Cc1oc2ccc(O)c(CN3CCCC3)c2c1C(=O)Nc1ccc(C(C)C)cc1 ?
AmpC inh detg: 11%; Sm TGR block: -2%
